SMILES strings stand for the structures. Compounds without any hit were thinned out: in the full panel of roughly 83,000, 20% have a hit.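 Step 1: grow cells in 96-well plates. Step 2: add test compound at a single concentration. Step 3: incubate 48 h. Step 4: record percent growth.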 Unmarked numbers belong to inactive results. Active and inactive are the calls of the source. The calls were made as follows: active = growth percent below 10; inactive = the rest.

Experimental findings from PubChem BioAssay (NCI) are described below.

Test systems include NCI-H322M lung; HOP-62 NSCLC; NCI-H460 lung; HOP-92 NSCLC; NCI-H522 lung; A549/ATCC NSCLC; 786-0 renal; COLO 205 colon; NCI-H226 lung.
Assay in all cases: NCI-60 one-dose screen, 48 h (100 = growth as untreated, 0 = no growth, -100 = all killed)
Common to all, as to conditions: 10 µM unless noted

With `COc1ccc(-c2cs/c(=N\N=C\c3ccc(O)cc3O)n2/N=C/c2ccc(O)cc2O)cc1`, the growth with NCI-H322M lung was 5.37% (active); in the assay with HOP-62 NSCLC, -38.5% (active); in the assay on NCI-H460 lung it was -10.5% (active); in the assay on HOP-92 NSCLC it was 2.31% (active); in the assay with NCI-H522 lung, -35.6% (active); with A549/ATCC NSCLC, -21.5% (active). Moreover, the values for the growth in the assay on 786-0 renal and with COLO 205 colon were 6.51% (active) and -81.1% (active), respectively.

Take `O=C(/C(=C\c1c(-c2ccccc2)[nH]c2ccccc12)S(=O)(=O)c1ccccc1)c1ccccc1`: the growth is 53.6% with NCI-H226 lung; 67.6% with NCI-H322M lung; 64.5% with HOP-62 NSCLC; 37.8% in the assay on NCI-H460 lung; -4.34% (active) in the assay with HOP-92 NSCLC; -12.2% (active) in the assay with NCI-H522 lung. For the same compound, the growth in the assay with A549/ATCC NSCLC is 44.6%; in the assay with 786-0 renal, 68.1%; with COLO 205 colon, 70.8%.

For the compound `O=c1[nH]c2ccccc2cc1-c1nc2ccc(Cl)cc2[nH]1`, the growth in the assay with NCI-H322M lung was 50.3%; with HOP-62 NSCLC, 67.2%; in the assay on NCI-H460 lung, 18%; in the assay with HOP-92 NSCLC it was 7.43% (active); in the assay with A549/ATCC NSCLC, 40.1%; with 786-0 renal, 52.8%. The growth in the assay with COLO 205 colon was 52.2%.

On to `C=C(C)[C@@H]1CC[C@]2(C(=O)OCCCC[P+](c3ccccc3)(c3ccccc3)c3ccccc3)CC[C@]3(C)[C@H](CC[C@@H]4[C@@]5(C)CC[C@H](OC(=O)C(Cl)Cl)C(C)(C)[C@@H]5CC[C@]43C)[C@@H]12`, for which the growth in the assay with NCI-H226 lung is -78.5% (active); in the assay with NCI-H322M lung it was 2.79% (active); with HOP-62 NSCLC, -0.785% (active); in the assay on NCI-H460 lung it was -41.1% (active); in the assay on HOP-92 NSCLC, -67.4% (active); in the assay with NCI-H522 lung it was -38.3% (active). Moreover, the results for the growth in the assay on A549/ATCC NSCLC, in the assay with 786-0 renal and in the assay on COLO 205 colon were 0.629% (active), -77.9% (active) and -74.4% (active), respectively.

On to `COc1ccc2nc(-c3ccc(OC)c(OC)c3)cc(-c3nnc(SCC(=O)Nc4ccc(C(C)=O)cc4)o3)c2c1`, for which the growth was 96.9% in the assay with NCI-H226 lung; 103% in the assay on NCI-H322M lung; 107% in the assay with HOP-62 NSCLC; 105% with NCI-H460 lung; 116% in the assay on HOP-92 NSCLC; 94% in the assay on A549/ATCC NSCLC. Moreover, the growth with 786-0 renal is 101%; with COLO 205 colon it was 116%.

For the compound `COc1cc(/C=C/C(=O)c2ccc(NC(=O)CSc3nnc(-c4cc(OC)c(OC)c(OC)c4)n3-c3ccccc3)cc2)cc(OC)c1OC`, the growth is -64% (active) in the assay with NCI-H226 lung; 64.5% with NCI-H322M lung; -9.19% (active) in the assay with HOP-62 NSCLC; 13% in the assay on NCI-H460 lung; 53.9% in the assay on HOP-92 NSCLC; -4.14% (active) in the assay with NCI-H522 lung. Besides, the results for the growth in the assay with A549/ATCC NSCLC, with 786-0 renal and with COLO 205 colon were 20.2%, -52% (active) and 10.2%, respectively.

With `CCOC(=O)c1c(C(F)(F)F)n([O-])c2ccc(Cl)cc2[n+]1=O`, the growth in the assay on NCI-H226 lung was 3.03% (active); in the assay with NCI-H322M lung, 6.75% (active); with HOP-62 NSCLC, -65.6% (active); in the assay on NCI-H460 lung, -78.5% (active); with HOP-92 NSCLC it was -78.2% (active); in the assay on NCI-H522 lung, -59.4% (active). Also, the growth in the assay with A549/ATCC NSCLC is -39.6% (active); in the assay with 786-0 renal, -73.8% (active); in the assay with COLO 205 colon, -59.2% (active).

Take `CSc1nc(-c2cccs2)c2c(N)[nH]nc2n1`: the growth in the assay on NCI-H226 lung was 104%; in the assay with NCI-H322M lung it was 92.8%; in the assay with HOP-62 NSCLC, 87.9%; in the assay on NCI-H460 lung it was 113%; in the assay with HOP-92 NSCLC, 110%; in the assay on NCI-H522 lung, 83.3%. The growth was 98.5% in the assay on A549/ATCC NSCLC, 91.4% in the assay with 786-0 renal and 112% in the assay with COLO 205 colon.

For the compound `O=C(C[n+]1cccc2cc(Cl)ccc21)c1ccc2c(c1)CCCC2`, the growth with NCI-H226 lung is 39%; with NCI-H322M lung it was 61.6%; in the assay with HOP-62 NSCLC, 36.2%; in the assay on NCI-H460 lung it was 19.8%; in the assay on HOP-92 NSCLC, 4.68% (active); in the assay on NCI-H522 lung it was -3.94% (active). Further, the growth in the assay on A549/ATCC NSCLC is 34.5%; with 786-0 renal, 80.4%; in the assay with COLO 205 colon, 2.8% (active).
